About 2,000 (36%) of roughly 5,500 compounds were called active. Not shown: some 18% with an inconclusive outcome. Rule as the data show it: active = normalized growth mostly below about 0.91 (no sharp cut-off); inconclusive = no clear call, values can overlap the other calls; inactive = mostly above about 0.92. The list shows a part of the results.
Assay: chemical genetic growth profiling, strain panel (AID 1159580);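 also: tested at 20 µM; growth read once vehicle control cultures reached saturation at 30 °C; 1 = growth at the plate median or of vehicle wells; lower values mean less growth of the strain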
Settings: S. cerevisiae deletion strains, growth OD

Measured: normalized growth

C[C@H]1C[C@@H](O)[C@]2(O)[C@@]13CC(=O)OC[C@@]2(C)[C@](C)(O)C(=O)C3
inactive: locus YAL021C, strain ccr4, stronger effect = lower value 1.02 | locus YAL026C, strain drs2, stronger effect = lower value 1.04 | locus YAL030W, strain snc1, stronger effect = lower value 1.02 | locus YBL061C, strain skt5, stronger effect = lower value 1.02 | locus YBR009C, strain hhf1, stronger effect = lower value 1.02 | locus YBR023C, strain chs3, stronger effect = lower value 1.03 | locus YBR171W, strain sec66, stronger effect = lower value 1.03 | locus YBR231C, strain swc5, stronger effect = lower value 1.03 | locus YBR279W, strain paf1, stronger effect = lower value 1.03 | locus YCL011C, strain gbp2, stronger effect = lower value 1.02 | locus YCL016C, strain dcc1, stronger effect = lower value 1.02 | locus YCL061C, strain MRC1, stronger effect = lower value 1.02 | locus YCL069W, strain vba3, stronger effect = lower value 1.02 | locus YCR088W, strain abp1, stronger effect = lower value 1.02 | locus YDL005C, strain med2, stronger effect = lower value 1.03 | locus YDL040C, strain nat1, stronger effect = lower value 1.02 | locus YDR001C, strain nth1, stronger effect = lower value 1.02 | locus YDR069C, strain doa4, stronger effect = lower value 1.04 | locus YDR137W, strain rgp1, stronger effect = lower value 1.03 | locus YDR159W, strain sac3, stronger effect = lower value 1.05 | locus YDR195W, strain ref2 1.02 | locus YDR297W, strain sur2, stronger effect = lower value 1.03 | locus YDR334W, strain swr1, stronger effect = lower value 1.03 | locus YDR335W, strain msn5, stronger effect = lower value 1.03 | locus YDR392W, strain spt3, stronger effect = lower value 0.974 | locus YEL003W, strain gim4, stronger effect = lower value 1.04 | locus YEL037C, strain rad23, stronger effect = lower value 1.03 | locus YEL061C, strain CIN8 (second series), stronger effect = lower value 1.03 | locus YER015W, strain faa2, stronger effect = lower value 1.02 | locus YER016W, strain bim1, stronger effect = lower value 1.02 | locus YER111C, strain swi4, stronger effect = lower value 1.04 | locus YER155C, strain BEM2 (second series), stronger effect = lower value 1.05 | locus YFR010W, strain ubp6, stronger effect = lower value 1.03 | locus YGL167C, strain pmr1, stronger effect = lower value 1.02 | locus YGL173C, strain kem1, stronger effect = lower value 1.02 | locus YGL227W, strain vid30, stronger effect = lower value 1.03 | locus YGL240W, strain doc1, stronger effect = lower value 1.02 | locus YGL253W, strain hxk2, stronger effect = lower value 1.03 | locus YHR013C, strain ard1, stronger effect = lower value 1.04 | locus YHR027C, strain rpn1, stronger effect = lower value 1.02 | locus YHR030C, strain SLT2, stronger effect = lower value 1.08 | locus YHR079C, strain IRE1, stronger effect = lower value 1.05 | locus YHR142W, strain chs7, stronger effect = lower value 1.04 | locus YJL092W, strain hpr5, stronger effect = lower value 1.03 | locus YJL095W, strain BCK1 (second series), stronger effect = lower value 1.03 | locus YJL095W, strain BCK1, stronger effect = lower value 1.05 | locus YJL115W, strain asf1, stronger effect = lower value 1.05 | locus YJL129C, strain trk1, stronger effect = lower value 1.06 | locus YJL154C, strain vps35, stronger effect = lower value 1.01 | locus YJL164C, strain tpk1, stronger effect = lower value 1.02 | locus YJL166W, strain qcr8, stronger effect = lower value 1.02 | locus YJL187C, strain SWE1, stronger effect = lower value 1.02 | locus YJR066W, strain TOR1, stronger effect = lower value 0.995 | locus YKL160W, strain elf1, stronger effect = lower value 1.02 | locus YKR026C, strain gcn3, stronger effect = lower value 1 | locus YKR091W, strain srl3, stronger effect = lower value 1.02 | locus YLL001W, strain dnm1, stronger effect = lower value 1.02 | locus YLL026W, stronger effect = lower value 1.03 | locus YLL041C, strain sdh2, stronger effect = lower value 1.02 | locus YLR027C, strain aat2, stronger effect = lower value 1.02 | locus YLR113W, strain HOG1, stronger effect = lower value 1.07 | locus YLR221C, strain rsa3, stronger effect = lower value 1.03 | locus YLR258W, strain gsy2, stronger effect = lower value 1.02 | locus YLR262C, strain YPT6 (second series), stronger effect = lower value 1.03 | locus YLR320W, strain mms22, stronger effect = lower value 1.03 | locus YLR342W, strain FKS1, stronger effect = lower value 1.03 | locus YLR357W, strain rsc2, stronger effect = lower value 1.07 | locus YLR370C, strain arc18, stronger effect = lower value 1.02 | locus YLR384C, strain iki3, stronger effect = lower value 1.02 | locus YML120C, strain ndi1, stronger effect = lower value 1.01 | locus YMR058W, strain fet3, stronger effect = lower value 1.03 | locus YMR125W, strain sto1, stronger effect = lower value 1.05 | locus YMR129W, stronger effect = lower value 1.02 | locus YMR205C, strain PFK2, stronger effect = lower value 1.04 | locus YMR231W, strain pep5, stronger effect = lower value 1.03 | locus YNL071W, strain lat1, stronger effect = lower value 1.03 | locus YNL183C, strain NPR1, stronger effect = lower value 0.984 | locus YNL209W, strain ssb2, stronger effect = lower value 1.02 | locus YNL248C, strain rpa49, stronger effect = lower value 1.03 | locus YNL322C, strain KRE1 (second series), stronger effect = lower value 1.02 | locus YNR049C, strain mso1, stronger effect = lower value 1.03 | locus YOR001W, strain rrp6, stronger effect = lower value 1.03 | locus YOR070C, strain gyp1, stronger effect = lower value 1.02 | locus YOR080W, strain dia2, stronger effect = lower value 1.03 | locus YOR083W, strain WHI5, stronger effect = lower value 1.01 | locus YOR106W, strain vam3, stronger effect = lower value 1.02 | locus YOR231W, strain MKK1, stronger effect = lower value 1.06 | locus YOR265W, strain rbl2, stronger effect = lower value 1.02 | locus YOR270C, strain vph1, stronger effect = lower value 1.09 | locus YOR290C, strain snf2, stronger effect = lower value 0.993 | locus YPL051W, strain arl3, stronger effect = lower value 1.02 | locus YPL078C, strain atp4, stronger effect = lower value 1.03 | locus YPL106C, strain sse1, stronger effect = lower value 1.02 | locus YPL240C, strain hsp82, stronger effect = lower value 1.03 | locus YPL256C, strain CLN2, stronger effect = lower value 1.05

COc1ccc(NC(=O)c2ccc(-c3ccc(-c4noc(C)n4)cc3C)cc2)cc1N1CCN(C)CC1
inactive: locus YAL040C, strain CLN3, stronger effect = lower value 1.05 | locus YCL061C, strain MRC1 (second series), stronger effect = lower value 0.982 | locus YDR363W, strain ESC2, stronger effect = lower value 0.959 | locus YER002W, strain NOP16, stronger effect = lower value 1.01 | locus YJR075W, strain HOC1, stronger effect = lower value 0.974 | locus YMR307W, strain GAS1, stronger effect = lower value 0.933 | locus YNL153C, strain GIM3, stronger effect = lower value 0.946 | locus YNL175C, strain NOP13, stronger effect = lower value 1.02 | locus YNL197C, strain WHI3, stronger effect = lower value 1.04 | locus YNL224C, strain SQS1, stronger effect = lower value 1.01 | locus YNL322C, strain KRE1, stronger effect = lower value 0.965 | locus YOR083W, strain WHI5 (second series), stronger effect = lower value 0.939 | locus YPL241C, strain CIN2, stronger effect = lower value 0.994
